Consider 38 compounds from PubChem BioAssay AID1508622 (National Center for Advancing Translational Sciences (NCATS), 2021).

Each structure is given as a SMILES string. Values without a mark were called inactive. Calls of active or inactive are those of the source. Calls follow the shape of the dose curve; as a rule, active = well fitted activation curve with a large enough effect; inconclusive = small, poorly fitted or top-dose-only effect; inactive = no such curve, though single readings can be large or run the other way.
Potency is read from the fitted curve at half-maximal effect.

A short description of this experiment: Confirmatory qHTS for Identification of Small Molecule Activators of Huntingtin-Antisense Promoter Activity. The settings on record: HEK293 HTT-AS promoter firefly luciferase reporter, 24 h; series mostly up to 57.5 µM; activity change, positive = activation: at the top concentration. In a few lines: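 Activity normalized between vehicle control (0%) and zero RLU (-100%) from firefly luminescence (Dual-Glo). Compounds, up to 57.5 uM final, incubated 24 h at 37C on HEK293 reporter cells plated 24 h earlier.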
For `CCOc1ccc(C(=O)Nc2ccc(-n3nncc3-c3ccc(OC)cc3)cc2)cc1`, the “activity change, positive = activation” value was -27.6%. Regarding `CCOc1ccc(C(=O)NCc2ccc3c(c2)CCN3C(=O)c2ccccc2)cc1`, the “activity change, positive = activation” value is -14.1%.

In the case of `Cc1cccc(N2CCN(C(=O)c3ccc4c(c3)CCN4S(=O)(=O)c3ccccc3)CC2)c1C`, the “activity change, positive = activation” value was -64.4%. `CCc1cccc(C)c1NC(=O)COCc1cc(-c2ccc3c(c2)OCO3)on1`: the “activity change, positive = activation” value was -92%.

In the case of `Cc1ccccc1Nc1sc(C(=O)c2ccc(F)cc2)c(N)c1C(=O)NCCc1ccccc1`, the “activity change, positive = activation” value is -2.08%. Still for that read-out and setting: to `COC(=O)c1c(C)oc2ccc(N(C(=O)c3ccncc3)S(=O)(=O)c3ccc(Br)cc3)cc12` belongs -95%. For `Cc1cc(SCC(=O)Nc2nsc(-c3ccc(C(C)(C)C)cc3)n2)nc2ccccc12`, the Potency is 2.69 µM (active). As for `Cn1c(NCCN(CCO)CCCc2ccc([N+](=O)[O-])cc2)cc(=O)n(C)c1=O`, the “activity change, positive = activation” value is -9.85%.

Turning to `CC[C@@H]1C(=O)N(C)c2cnc(Nc3ccc(C(=O)NC4CCC(N5CCN(CC6CC6)CC5)CC4)cc3OC)nc2N1C(C)C` (stereo partly drawn), the “activity change, positive = activation” value is 1.78%.

Take `COc1ccc(N2CCN(CCCNC(=O)c3c(C)nn(-c4ccc(F)cc4)c3-n3cccc3)CC2)cc1`: the “activity change, positive = activation” value was -48.9%. Same read-out and setting: next, `COc1cc(OC)c(OC)cc1CN1CCc2nc(N3CCN(c4ncccn4)CC3)ncc2C1`: -35.1%; `O=C(Nc1cccc(Cl)c1)C1CCCN(c2nn3cc(-c4ccc(F)cc4)nc3s2)C1` (stereo not drawn): -64.6%.

For the compound `CC(C)c1ccc(NC(=O)c2ccc(F)c(S(=O)(=O)N3CCCCCC3)c2)cc1`, the “activity change, positive = activation” value was -29.2%. Consider `O=C(C=Cc1ccc(O)cc1)c1ccc(O)cc1O`, for which the “activity change, positive = activation” value was 17.4%. Still for that read-out and setting: next, `Cc1ccc(C)c(NC(=O)Cn2c(=O)oc3cc(S(=O)(=O)NCc4ccccc4)ccc32)c1`: -38.1%; `Cc1ccc(Cl)cc1N1CCN(C(=O)c2ccc3c(c2)N(Cc2ccc(F)cc2)CCS3)CC1`: -36.5%. Same read-out and setting: to `COc1ccc(CNC(=O)c2ccc3c(c2)CCN3S(=O)(=O)c2ccc(C)cc2)cc1` belongs -20.3%; to `O=C(Nc1nnc(S(=O)(=O)N2CCc3ccccc32)s1)c1cccc(Cl)c1`, -45.6%. Still for that read-out and setting: to `CSc1ncc(Cl)c(C(=O)Nc2ccc(S(=O)(=O)N3CCC(C)CC3)cc2)n1` belongs -31.6%; to `Cc1cccc(CCNC(=O)c2c[nH]c3ccc(S(=O)(=O)Nc4ccccc4F)cc3c2=O)c1`, -39%. As to `COc1cc(C[C@@H](CO)[C@H](CO)Cc2ccc(O)c(OC)c2)ccc1O`, the “activity change, positive = activation” value is 0.541%.

With `Cc1cc(NC(=O)Cn2c(=O)oc3cc(S(=O)(=O)N4CCCC4)ccc32)ccc1Br`, the “activity change, positive = activation” value was -28.5%. As for `CCN1C(=O)c2ccccc2Sc2ccc(NC(=O)Nc3cccc([N+](=O)[O-])c3C)cc21`, the “activity change, positive = activation” value is -50.4%. Regarding `CCCOCc1cc(CN2CCN(c3cccc(Cl)c3)CC2)c(O)c2ncccc12`, the “activity change, positive = activation” value was -37.8%. As for `COc1cccc(C(=O)NC(c2ccc(Cl)cc2)c2cc(Cl)c3cccnc3c2O)c1` (stereo not drawn), the “activity change, positive = activation” value was -28.6%.

Turning to `CN(C)c1ccc(C(=O)NCCCCCCC(=O)NO)cc1`, the Potency is 30.1 µM (active).

For `O=C(Nc1ccc(F)c(Cl)c1)c1cc(S(=O)(=O)N2CCCc3ccccc32)ccc1F`, the “activity change, positive = activation” value is 24.1%. As to `Cc1cc(OCC(=O)N2CCC(c3nc4ccccc4s3)CC2)ccc1Cl`, the “activity change, positive = activation” value was -93.3%.

As for `O=C(Cc1ccccc1)Nc1cccc(-c2cn3cccnc3n2)c1`, the Potency was 10.7 µM (active). Consider `CCc1ccc(CNC(=O)c2sc3ncccc3c2-n2c(C)ccc2C)cc1`, for which the “activity change, positive = activation” value was -42.3%. The same measure, in the same setting: next, `COc1ccc(OC)c(CCNC(=O)c2cnn(-c3ccc(C)cc3C)c2C2CCN(C(=O)OC(C)(C)C)CC2)c1`: -34%; `CCc1ccc(OCC(=O)NCC(c2ccc(Cl)cc2)N2CCOCC2)cc1` (stereo not drawn): -12.9%; `Cc1cccc(C(=O)Nc2nc(-c3nnn(-c4cc(F)ccc4F)c3C)ns2)c1`: -38.5%.

On to `Cc1ccc(CSc2ncc(Cl)c(C(=O)NCCc3ccc(S(N)(=O)=O)cc3)n2)cc1`, for which the “activity change, positive = activation” value was -39.2%. Turning to `COc1ccc(OC)c(CCNC(=O)C(C)n2nc(C)c3c(C)n(-c4ccc(C)cc4)nc3c2=O)c1` (stereo not drawn), the “activity change, positive = activation” value was -82.6%. Same read-out and setting: to `Cc1cccc(NC(=O)c2cnn(-c3ccccc3)c2-n2cccc2)c1C` belongs -33.2%. With `CCc1ccc(NC(=O)c2ccc(F)c(S(=O)(=O)N3CCC(C)CC3)c2)cc1`, the “activity change, positive = activation” value is -23.4%. Consider `COC(=O)c1c(C)oc2ccc(N(C(=O)c3ccncc3)S(=O)(=O)c3cc(C)ccc3C)cc12`, for which the “activity change, positive = activation” value was -90.5%.
